The whole screen tested about 360,000 compounds, of which about 1,800 (0.5%) were called active. The full list was thinned out, with actives kept by preference. Values without a mark were called inactive.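 How the source made its calls: active means mean inhibition of at least 75% with every replicate also reaching 75%; inconclusive means mean inhibition at least 75% but some replicate below; inactive means mean inhibition below 75%.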
Assay: reduction of Shn3 3'UTR firefly luciferase signal, primary screen, Schnurri-3 inhibitor project, cell-based, Clone20 osteoblasts, set 2 (AID 588674);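 further: 0% = median of neutral control wells and 100% = pilot-screen positive control compound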
Conditions: Clone20 osteoblast Shn3 3'UTR firefly luciferase, 24 h; at 12.5 µM; hits give high values

Compound	inhibition
COc1ccc(C(=O)NCc2ccc(Cl)cc2)cc1S(=O)(=O)N1CCCC1	-1.61%
COc1ccc(CC(N)c2csc(NC(=O)Nc3ccc(C(C)C)cc3)n2)cc1 (configuration not stated)	96.6% (active)
COC(=O)Cc1ccc(OC2(C)CCN(Cc3ccc4c(c3)OCCO4)C2)cc1 (configuration not stated)	-22.2%
Oc1c(CN2CCCC2)cc(COCc2ccccc2)c2cccnc12	86% (active)
FC(F)(F)c1cccc(-c2nc(COc3ccc(Cl)cc3Cl)no2)c1	6.45%
COc1ccc(C(=O)NC2CCCc3c2cnn3-c2cccc(C)c2C)c(OC)n1 (configuration not stated)	84.1%
CC(=O)N1c2ccc(S(=O)(=O)N3CCC(C(=O)N4CCN(c5ccccc5)CC4)CC3)cc2CC1C (configuration not stated)	74.2%
C=CCn1c(=O)c2ccccc2n2c(SCC(=O)N3CCCc4ccccc43)nnc12	-3.54%
CN(C)C(=O)CCc1ccc2c3c([nH]c2c1)[C@]1(C)[C@@H](C(=O)N2CCOCC2)C[C@H](CC(=O)NCCc2ccccn2)C(=O)N1CC3	-11.8%
COc1ccc(OC)c(NC(=O)c2cc(-c3cc(F)ccc3OCC3CCCO3)n[nH]2)c1 (configuration not stated)	86.3% (active)
Cc1ccsc1CNn1cnnc1SCc1ccccc1F	5.38%
COc1ccc(OC)c(Nc2nc(-c3ccc(O)c(O)c3)cs2)c1	97.4% (active)
COc1ccc(NC(=O)CCCOc2ccc(C(C)=O)cc2)cc1S(=O)(=O)N1CCCCC1	42.4%
Cc1noc(C)c1COC(=O)Cn1c(C)nc2ccccc21	6.2%
Cc1ccc(COc2ccc(C(=O)NN)cc2)cc1	-0.097%
COc1cc(C(C)=O)ccc1OC(C)C(=O)Nc1ccc(S(=O)(=O)N2CCCC2)cc1 (configuration not stated)	-9.75%
NS(=O)(=O)c1ccc(NC(=O)COC(=O)c2ccco2)cc1	2.57%
CCCCCCCCCCOC(=O)Cn1c(COc2ccc(C)cc2)[n+](C)c2ccccc21	94.3% (active)
OCc1n[nH]c(CO)n1	-14.1%
COc1cc2c(cc1OC)C(=O)NCC(C)(C)O2	9.62%
COc1ccc(C(C#N)=C2C=CC(=NO)c3ccccc32)cc1	18.4%
CCOc1ccc(C(CCc2ccccc2)NC(=O)c2ccc(OC)c(OC)c2)cc1OCC (configuration not stated)	20%

Compound	inhibition
CC(=O)N1CCCc2cc(S(=O)(=O)CCC(=O)N3CCN(c4ccccc4)CC3)ccc21	-3.7%
CNS(=O)(=O)c1ccc2c(c1)[nH]c(=S)n2C	12.3%
C/C=C(/C)C(=O)O[C@@H]1c2cc3c(c4c2[C@@]2(CO4)C(=O)C(OC)=C(OC)C=C2C[C@@H](C)[C@H]1C)OCO3	-16.2%
NC(c1ccccc1)c1csc(NC(=O)Nc2cccc(C(F)(F)F)c2)n1 (configuration not stated)	23%
Cn1nccc1C(=O)NC1CCCc2c1cnn2-c1ccc(F)cc1F (configuration not stated)	77.1%
CC(C)C[C@H]1CNC(=S)N1C[C@H]1CCCN1C[C@H](Cc1ccc(O)cc1)N1C[C@H](Cc2ccc(O)cc2)N(CC2CCCCC2)C1=S	9.03%
O=C(O)c1[nH]c2ccccc2c1C(c1cccc(O)c1)c1c(C(=O)O)[nH]c2ccccc12	0.858%
C/C(N)=C(/C#N)C(=O)COC(=O)C1CCN(C(=O)c2ccc(Cl)cc2)CC1	3.42%
Fc1cccc(Cc2c(-c3ccc(Cl)cc3)nc3ccc(Cl)cn23)c1	-13.4%
Cc1c(Br)c([N+](=O)[O-])nn1CC(=O)Nc1sc2c(c1C(=O)OC(C)C)CCC(C)C2 (configuration not stated)	-5.32%
Cc1cc(-n2nc(C)cc2C)n2ncc(-c3ccccc3)c2n1	-43%
CCn1c(/C=C/c2ccc([N+](=O)[O-])o2)nc2ccccc2c1=O	97.2% (active)
O=C(NCC1CCCCC1)c1cc(S(=O)(=O)N2CCCCC2)ccc1N1CCOCC1	-9.53%
CC1=C(C(=O)N2CCOCC2)CC(CC(=O)NCc2ccco2)C(=O)N1Cc1ccc(F)cc1 (configuration not stated)	-16.3%
CCCN(CC(=O)Nc1ccccc1OC)C(=O)CCC(=O)c1ccc(F)cc1	8.98%
Cc1cc2nc(-c3ccco3)c(Cc3cccc(F)c3)n2c(C)c1Br	54.3%
Cc1ccc(/C=N/NC(=O)C2=NNC(c3ccccc3)(c3ccccc3)C2)c(O)c1	88.2% (active)
CCOC(=O)c1cnc(-n2nc(C)cc2C)nc1NNc1cc(C)nc(-c2ccccc2)n1	92.1% (active)
S=C(NN=Cc1ccccn1)Nc1ccccn1	67.3%
CNS(=O)(=O)c1cccc(C(=O)OCCCC(=O)c2ccccc2)c1	41.8%
CC(=O)Nc1ccc(SCC(=O)NC(=O)c2ccc(Cl)cc2)cc1	5.11%
CC(CN1CCCCC1)OC(=O)c1ccccc1Cl (configuration not stated)	-3.13%

Compound	inhibition
CCOc1ccc(-n2c(SCC(=O)Nc3cc(C(=O)O)ccc3Cl)nc3ccccc3c2=O)cc1	-1.51%
Cc1cccc(CS(=O)(=O)c2ncc(Cl)c(C(=O)Nc3ccc(F)cc3)n2)c1	95.8% (active)
COc1ccc(C(C)(O)c2nc(-c3ccc(C)c(C)c3)cs2)cc1 (configuration not stated)	8.01%
Nc1ncnc2c1ncn2[C@@H]1O[C@H](C(=O)NCC(F)(F)F)[C@@H](O)[C@H]1O	2.47%
CC(=O)CSc1nnc(CSc2ncccn2)n1C1CCCCC1	-0.19%
Cc1cc(=O)c2ccc(NC(=O)c3ccccc3)cc2[nH]1	-6.37%
Cn1c(=O)c2c(ncn2CC(COCc2ccccc2Cl)OCc2ccccc2Cl)n(C)c1=O (configuration not stated)	13%
CC1(C)C2CCC1(C)C(OC(=O)c1ccc(O)cc1)C2 (configuration not stated)	21.8%
O=C(NCc1ccc(F)cc1)c1cc(C2CCCCN2C(=O)c2cccs2)on1 (configuration not stated)	4.41%
COc1ccc(NC(=O)C2Cc3c(-c4ccc5c(c4)OCO5)ccnc3O2)cn1 (configuration not stated)	15.8%
Cc1ccc(S(=O)(=O)Nc2ccc3ncccc3c2)cc1	86.6% (active)
Cc1ccc(C(=O)CN2C(=O)NC3(CCOc4ccccc43)C2=O)s1 (configuration not stated)	-11.6%
NS(=O)(=O)c1ccc(CNC(=S)NC(=O)c2ccco2)cc1	93.5% (active)
NC(c1csc(NC(=O)Nc2cccc(C(F)(F)F)c2)n1)C1CCCCC1 (configuration not stated)	92% (active)
CCOC(=O)c1c(C)[nH]c(C2=NNC(=NC(C)COC)SC2)c1C (configuration not stated)	-21.6%
Cc1cc(C)nc(N/N=C/c2c(CO)cnc(C)c2O)n1	39%
COc1cc(/C=N/Nc2ccc(C)cc2)cc(Br)c1O	5.6%
C[C@H](C(=O)CC(=O)OC(C)(C)C)[C@H](O)c1ccc(C(F)(F)F)cc1	-13.2%
COc1ccccc1-n1c(SCC(=O)Nc2cccc(C(=O)O)c2)nnc1-c1ccccc1O	-11.2%
COc1ccccc1OCCNc1cc(N2CCOCC2)ccc1[N+](=O)[O-]	40.1%
Cc1noc(C)c1S(=O)(=O)N(C)C[C@H]1Oc2c(NC(=O)Nc3ccc4c(c3)OCO4)cccc2C(=O)N([C@H](C)CO)C[C@@H]1C	17.8%
O=C(/C=C/Sc1ncn[nH]1)c1ccc(Cl)cc1	97.7% (active)

Compound	inhibition
CCOC(=O)c1cnc2nc(SCc3ccccc3Cl)[nH]n2c1=O	-11.4%
COc1ccc(CCNC(=O)CN(C)S(=O)(=O)c2ccc3nc(C)sc3c2)cc1OC	-10.6%
O=C(/C=C/c1ccc([N+](=O)[O-])cc1)NCCSCc1ccco1	-1.26%
CN1C2CCC1CC(NC(=O)c1ccc([N+](=O)[O-])cc1)C2 (configuration not stated)	-1.34%
COc1cc(OC)cc(C(=O)NC2CCN(C(=O)N3c4ccccc4Sc4ccccc43)CC2)c1	38.1%
Cc1ccc(C)c(S(=O)(=O)N2CCN(CC(=O)Nc3ccc([N+](=O)[O-])cc3)CC2)c1	5.73%
COc1ccc(C)cc1-n1nnnc1SCC(=O)c1cc(C)n(Cc2ccco2)c1C	3.21%
O=C(CN1CCN(C(=O)C2CCCO2)CC1)Nc1c(Cl)cccc1Cl (configuration not stated)	1.7%
Cc1ccc2nc(-c3ccc(Br)cc3)cn2c1	23.5%
C=CCn1c(C)cc(C2=NNC(=NCC)SC2)c1C	91% (active)
C/C(=N/NC(=O)c1ccn(C)n1)c1ccncc1	-3.15%
Fc1cccc2ncnc(OCc3ccccc3)c12	18%
COc1ccc2c(c1)c(=Cc1ccc(N(C)C)cc1)c1cc(-c3ccccc3)[n+](C)n12	92.6% (active)
Cc1ccccc1C(=O)NC(=S)Nc1ccc(N2CCN(C(=O)c3ccccc3)CC2)cc1	88.5% (active)
Cn1c2ccc(F)cc2c2nnc(NN)nc21	-1.82%
O=C(CN1C(=O)NC2(CCOc3ccccc32)C1=O)NCc1ccc(F)cc1 (configuration not stated)	-2.61%
Cc1cccc(CN2CCC(CNC(=O)Nc3ccc(F)c(Cl)c3)CC2)c1	31.4%
Cc1cc(=O)oc2c3c(cc(OCC(=O)NCC(O)c4ccccc4)c12)OC(C)(C)CC3 (configuration not stated)	0.998%
CNc1nc(SC)nc(N(C#N)CC(=O)OC)n1	-9.64%
O=C(CSc1c2c(nc3ccc(Cl)cc13)CCCC2)NCc1ccco1	89.8% (active)
Cc1c(Cl)c([N+](=O)[O-])nn1Cc1ccc(C(=O)N/N=C\c2cc(Cl)ccc2O)o1	92.8% (active)

From PubChem BioAssay AID588674 (Broad Institute, 2011)
